In all, about 85,000 compounds went through this assay and about 5,100 (6%) were called active. This excerpt belongs to a sample that is enriched for actives. Unmarked numbers belong to inactive results.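 The calls were made as follows: active = viability at or below 40%; inactive = viability above 40%.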
Test: proliferation blockers of H69AR lung cancer cells, primary screen, cell-based, human, 86K library (AID 598);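 also: multidrug resistant small cell line overexpressing MRP-1 efflux transporter; 100% = mean luminescence of untreated control wells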
Conditions: H69AR lung tumor viability, ATP luminescence, 72 h; at 10 µM; hits give low values

SMILES	viability
Cc1noc(NS(=O)(=O)c2ccc(N/C=C/C(=O)c3ccccc3)cc2)c1C	76.1%
CCNCCC(=O)N1c2ccccc2Sc2ccc(NC(=O)OCC)cc21	78.6%
COc1cccc(OCCOc2cccc(/C=N/n3cnnc3)c2)c1	84.3%
CCOC(=O)c1nc(-c2ccc3c(c2)OCO3)[nH]c1C	36% (active)
COc1ccc(C2SCCN2S(=O)(=O)c2ccccc2)cc1OC (stereo not given)	81.4%
O=C(NCc1ccccc1Cl)c1csc2c1CCCCC2	97.3%
CCCc1nc2scc(-c3ccc(C)cc3)c2c(=O)n1N	46.1%
O=C(CSc1c2c(nc3ccc(Cl)cc13)CCCC2)NCc1ccco1	7.34% (active)
CC1(C)Cc2cccc(OCC(N)=O)c2O1	102%
C=CCn1c(SCc2c(C)noc2C)nc2sc3c(c2c1=O)CCC(C)C3 (stereo not given)	29.4% (active)
COCCNC(=O)COc1ccc(C)c(C)c1	86%
CCN(c1ccccc1)S(=O)(=O)c1cccc(C(=O)O)c1	103%
CCCc1nnc(NC(=O)c2cccs2)s1	102%
CCOc1cc(NC(=O)c2cnccn2)c(OCC)cc1NC(=O)c1ccc(C)cc1	110%
CCCCn1c(SCC(=O)NCCc2ccc(OC)c(OC)c2)nc2c1c(=O)n(C)c(=O)n2C	86.6%
Cc1cc(=O)[nH]c(SCc2cccc(F)c2)n1	106%
CCC(C)NC(=O)C1CCCN(C(=O)NC2CCCCC2)C1 (stereo not given)	94.6%
Cc1cccc(NC(=O)C2CC(=O)OC23CCCC3)c1 (stereo not given)	102%
Cc1ccc(-c2cnc(NC(=O)CCC(=O)N(C)Cc3ccccc3)n2C)cc1	100%
Cn1c(SCC(=O)C(C)(C)C)nnc1-c1ccccn1	98.3%
OC(c1ccccc1)c1nccn1Cc1ccccc1 (stereo not given)	94.2%
CCOC(=O)c1nnn(-c2nonc2-n2cccc2)c1CN1CCC(C(=O)OCC)CC1	70.5%

SMILES	viability
CC(=O)c1sc(NC(=O)c2ccc(C)cc2)nc1C	80%
Cc1csc(NC(=O)CN2CCCCCC2)n1	95.1%
CC(C)c1cc(C(=O)O)n[nH]1	102%
CCNC(=O)c1sccc1-n1cccc1	103%
CCCCN1C(=O)/C(=C2/C=CC=CN2C)SC1=S	90.2%
O=C(NCc1ccccc1)C1CCCN(S(=O)(=O)c2cccs2)C1 (stereo not given)	95.6%
CC(C)(C)NC(=O)Cn1c(SCC(=O)Nc2nccs2)nc2ccccc21	92.5%
CCOC(=O)C1CSC(CC(=O)Nc2ccc(OCC)cc2)C(=O)N1 (stereo not given)	86.6%
CCN(CC)CCn1c(=S)[nH]c2ncccc2c1=O	101%
O=C(NCc1ccccc1)[C@@H]1CSC2c3ccccc3C(=O)N21 (stereo not given in full)	78.5%
CN(C)CCNC(CC(=O)Nc1ccc(Cl)c(Cl)c1)C(=O)O (stereo not given)	99.7%
O=C(Cc1ccc(-n2c(=O)[nH]c3ccccc3c2=O)cc1)N1CCN(c2cccc(Cl)c2)CC1	89.4%
Cc1c(CCO)c(=O)n(-c2ccccc2)n1S(=O)(=O)c1ccc(F)cc1	75.6%
Clc1cccc(-c2nc3nc4ccccc4nc3n2Cc2ccco2)c1	34.4% (active)
CCOC(=O)c1cnc(SC)nc1Sc1ccc(Cl)cc1Cl	85.4%
C=C(C)Cn1c(SCC(=O)NCc2ccco2)nc2sc3c(c2c1=O)CCC3	49.4%
CCOc1ccccc1N=C1NC(=O)CS1	85.9%
Cn1c(-c2ccco2)nc2cc3ccccc3cc21	37.4% (active)
O=C(O)CCC(=O)NCc1ccc(C(=O)O)cc1	96%
Cc1cc(C)c2nc(N3CCCC3)c(C#N)cc2c1	91.6%
COc1ccc(C)cc1N(C)C(=O)c1coc(=O)c2ccccc12	94.7%
O=C(Nc1ccccc1)Nc1ccccc1C(=O)NCc1ccco1	99.2%

SMILES	viability
CC(C)C(=O)NC(NC(=S)NC1CCS(=O)(=O)C1)C(Cl)(Cl)Cl (stereo not given)	102%
CCN(CC)CCCNC(=O)CCc1ccccc1	97.4%
Cc1[nH]n(-c2ccc([N+](=O)[O-])cc2)c(=O)c1C=NCCN1CCN(C(=O)c2ccccc2F)CC1	39.4% (active)
COc1ccc(N2CCN(C(=O)CSc3ncnc4c3cnn4-c3ccc(OC)cc3)CC2)cc1	89.9%
Cc1ccccc1-n1nc(C)c2cc(C(=O)NC3CC3)sc21	66.4%
CC(=O)Nc1ccc(NC(=O)c2sc3nc4c(c(-c5ccc(C)cc5)c3c2N)CCC4)cc1	30.2% (active)
CC(C)NC(=O)CSc1nnc(COc2ccccc2Cl)o1	106%
CCC(=O)NCCc1nc2ccccc2n1CC	95.2%
CCOC(=O)c1cccc(NC(=O)CN(c2ccc(C)cc2)S(=O)(=O)c2c(C)noc2C)c1	24% (active)
O=c1onc(-c2cccs2)n1Cc1ccccc1	95.9%
CCOC(=O)c1c(NC(=O)CCl)sc(C(=O)N(CC)CC)c1C	2.11% (active)
C=CCn1c(SCC(=O)Nc2nc3ccccc3s2)nnc1-c1ccccc1O	27.4% (active)
Cc1nn(-c2ccccc2)c2sc(C(=O)N(Cc3ccco3)C(C)C(=O)NC(C)(C)C)cc12 (stereo not given)	7.03% (active)
CCOc1ccc(-n2c(N)c(C(=O)NCC3CCCO3)sc2=S)cc1 (stereo not given)	94.8%
O=C(COc1ccc(S(=O)(=O)NCc2ccccc2)cc1)N1CCOCC1	97.4%
COCCNc1nc(-n2nc(C)cc2C)nc2sc3c(c12)CCCC3	6.95% (active)
COc1cc(OC)nc(NC(=O)CCl)n1	98.7%
C=C(Cl)COC(=O)C1C2C=CC(C2)C1C(=O)O (stereo not given)	101%
O=C(c1ccc2c(c1)OCO2)N1CCOCC1	96.2%
CCN1C(=O)C(CC(=O)Nc2cc(C)ccc2C)SC1=Nc1ccc(S(N)(=O)=O)cc1 (stereo not given)	97.3%
CC(C)NC(=O)C(=O)NCCN1CCN(S(=O)(=O)c2ccc(Cl)cc2)CC1	94.6%

From PubChem BioAssay AID598 (SRMLSC, 2007)
